Results reported in PubChem BioAssay (EPA / NIEHS).
Records with an inconclusive call do not appear. The source made the active and inactive calls. How the source made its calls, unless noted: active means hit-call score of the fitted dose curve at least 0.9, where 1 is the maximum; inactive means score below 0.9.

Columns and labels:
[1] = CCTE_Harrill_HTTr_Viability_MCF7: CCTE's 6-hour Cell Viability Assessment for the High-Throughput Transcriptomics (HTTr) Platform, in MCF-7 cells cultured in DMEM + 10% fetal bovine serum, Harrill Lab (AID 2284010)
Outline: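 Cells were dosed with chemicals in an eight-point dilution series, imaged 6 hours later for propidium iodide uptake, and the endpoint was analyzed by bidirectional fitting against DMSO as negative control.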

[2] = CCTE_Harrill_HTTr_Apoptosis_MCF7: CCTE's 6-hour Apoptosis Assessment for the High-Throughput Transcriptomics (HTTr) Platform, in MCF-7 cells cultured in DMEM + 10% fetal bovine serum, Harrill Lab (AID 2284011)
Outline: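 Read-out: CellEvent Caspase 3/7 Green signal by high content imaging, gain-of-signal indicating apoptosis. MCF-7 cells, DMEM + 10% FBS, eight-point dilution series, 6 h exposure. Curves fitted bidirectionally relative to DMSO negative control.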

[3] = CCTE_Shafer_MEA_dev_firing_rate_mean: CCTE's Neural Network Formation Assay for Mean Firing Rate, Shafer Lab (AID 2284031)
Outline: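 Rat primary cortical neurons were seeded on multielectrode arrays and treated from plating through day 12, with redosing at each feed. Spontaneous spiking was recorded four times; mean firing rate AUC was fitted downward against DMSO.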

[4] = CCTE_Shafer_MEA_dev_per_burst_spike_percent: CCTE's Neural Network Formation Assay for Percent of Spikes in a Burst, Shafer Lab (AID 2284032)
Outline: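 Rat primary cortical neurons on 16-electrode MEA wells, dosed from plating day 0 for 12 days with renewal on DIV 5 and 9; spikes-in-bursts percentage averaged over bursting electrodes, collapsed as AUC across days 5, 7, 9, 12; loss direction versus DMSO.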

[5] = CCTE_Shafer_MEA_dev_active_electrodes_number: CCTE's Neural Network Formation Assay for Number of Active Electrodes, Shafer Lab (AID 2284040; active means hit-call score of the fitted dose curve at least 0.9, where 1 is the maximum)
Outline: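 Primary rat cortical neurons on 16-electrode MEA wells, exposed from day 0 through day 12 with compound renewed at DIV 5 and 9 feeds. Active electrodes (mean firing ≥5 spikes/min) counted at DIV 5, 7, 9, 12; trapezoidal AUC across days, loss-of-signal versus DMSO.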

[6] = CCTE_Shafer_MEA_dev_burst_rate: CCTE's Neural Network Formation Assay for Burst Rate, Shafer Lab (AID 2284042)
Outline: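 Developmental network assay measuring how 12-day exposure of rat cortical neuron cultures alters bursting on extracellular MEA recordings. Values are AUC of well-mean burst rate across four recording days, relative to DMSO vehicle.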

[7] = CCTE_Shafer_MEA_dev_bursting_electrodes_number: CCTE's Neural Network Formation Assay for Number of Bursting Electrodes, Shafer Lab (AID 2284043; active means hit-call score of the fitted dose curve at least 0.9, where 1 is the maximum)
Outline: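 Primary rat cortical neurons plated on 16-electrode MEA wells, exposed from day 0 with compound renewed at DIV 5 and 9. Electrodes bursting ≥1 burst per 2 min counted on days 5, 7, 9 and 12; trapezoidal AUC across days, fitted for loss versus DMSO.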

[8] = CCTE_Shafer_MEA_dev_per_burst_interspike_interval: CCTE's Neural Network Formation Assay for Burst Interspike Interval, Shafer Lab (AID 2284044)
Outline: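 Readout is the average time between spikes inside single-electrode bursts, taken as a well mean across bursting electrodes. Cortical neurons from rat developed networks on MEA plates under continuous 12-day exposure; recordings on days 5, 7, 9 and 12 were integrated by trapezoidal AUC.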

[9] = CCTE_Shafer_MEA_dev_burst_duration_mean: CCTE's Neural Network Formation Assay for Mean Burst Duration, Shafer Lab (AID 2284045)
Outline: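 Primary rat cortical neurons on 48-well 16-electrode MEA plates, exposed from day 0 with renewal at DIV 5 and 9; spontaneous activity recorded on days 5, 7, 9, 12. Well-mean burst duration across bursting electrodes, collapsed as trapezoidal AUC; DMSO baseline.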

[10] = CCTE_Shafer_MEA_dev_interburst_interval_mean: CCTE's Neural Network Formation Assay for Mean Interburst Interval, Shafer Lab (AID 2284046);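 further: well-mean interburst interval of bursting electrodes as AUC over four recording days; curve fitted for decrease in interburst interval relative to DMSO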
Outline: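 Network formation assay in primary rat cortical cultures, exposed from DIV 0 to 12. Mean interburst interval per well, integrated as AUC over four recordings.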

[11] = CCTE_Shafer_MEA_dev_inter_network_spike_interval_mean: CCTE's Neural Network Formation Assay for Mean Inter-network Spike Interval, Shafer Lab (AID 2284047)
Outline: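 Compound was given at plating to primary rat cortical neurons and renewed with full medium changes on DIV 5 and 9. Extracellular activity was recorded on days 5, 7, 9, 12; AUC values were fitted for loss relative to DMSO control.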

[12] = CCTE_Shafer_MEA_dev_network_spike_peak: CCTE's Neural Network Formation Assay for Mean Number of Electrodes in Network Spike, Shafer Lab (AID 2284049)
Outline: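 Network-spike peak electrode count from recordings on days 5, 7, 9 and 12 was combined as trapezoidal area under the curve. Rat cortical cultures were treated continuously from plating, with compound renewed at each feed (DIV 5, 9); fits versus DMSO.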

[13] = CCTE_Shafer_MEA_dev_spike_duration_mean: CCTE's Neural Network Formation Assay for Mean Spike Duration, Shafer Lab (AID 2284051);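 further: mean network spike duration pooled as area under curve over DIV 5 to 12 recordings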
Outline: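 With DMSO as baseline, loss of mean network spike duration was scored from extracellular recordings of rat cortical neurons on MEA plates. Exposure spanned plating to DIV 12; the four recording days were collapsed into one AUC value.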

[14] = CCTE_Shafer_MEA_dev_network_spike_duration_std: CCTE's Neural Network Formation Assay for Standard Deviation of Network Spike Duration, Shafer Lab (AID 2284052);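 further: area under curve of spike duration SD across recording days 5 to 12; hits are decreases in network spike duration SD versus DMSO vehicle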
Outline: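 Developing networks of rat cortical neurons were exposed over twelve days in vitro on 48-well MEA plates. Trapezoidal AUC of recordings (DIV 5–12) was analysed for signal loss relative to DMSO vehicle.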

[15] = CCTE_Shafer_MEA_dev_per_network_spike_spike_number_mean: CCTE's Neural Network Formation Assay for Mean Number of Spikes in a Network Spike, Shafer Lab (AID 2284053)
Outline: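 First, rat cortical cells (1.5 x 10^5/well) were seeded onto MEA wells; second, dosing began at plating and was refreshed on DIV 5 and 9; finally, network-spike spike counts across DIV 5–12 were summarized as AUC.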

[16] = CCTE_Shafer_MEA_dev_per_network_spike_spike_percent: CCTE's Neural Network Formation Assay for Percent of Spikes in a Network Spike, Shafer Lab (AID 2284054)
Outline: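 Rat primary cortical neurons were grown on 48-well MEA plates (16 electrodes/well), exposed from plating day 0 through day 12, with treatment renewed on DIV 5 and 9. Percent of spikes within 0.05 s network-spike peaks was measured, summarised as AUC across days 5, 7, 9, 12.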

[17] = UKN5_HCS_SBAD2_cell_viability: Viability Assessment in the University of Konstanz (UKN) Leist Lab Neurite Outgrowth Assay in human iPSC-derived immature Dorsal Root Ganglia Neurons (UKN5) (AID 2284056)
Outline: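 iPSC-derived immature peripheral neurons (SBAD2) seeded on Matrigel with CHIR99021, SU5402 and DAPT, dosed 1 h later for 24 h. Viability from Hoechst H-33342 and calcein-AM live staining, high-content imaging; bidirectional fit versus DMSO.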

[18] = CCTE_Shafer_MEA_dev_LDH: CCTE's Lactate Dehydrogenase Assay for Cytotoxicity in the Neural Network Formation Assay, Shafer Lab (AID 2284068; active means hit-call score of the fitted dose curve at least 0.9, where 1 is the maximum;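 further: exposure for twelve days from plating with re-dosing on DIV 5 and 9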)
Outline: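 Developing rat cortical networks on MEA plates are exposed to compound for 12 days from plating. LDH activity is measured spectrophotometrically, with DMSO as baseline.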

[19] = UKN5_HCS_SBAD2_neurite_outgrowth: University of Konstanz (UKN) Leist Lab Neurite Outgrowth Assay in human iPSC-derived immature Dorsal Root Ganglia Neurons (UKN5) (AID 2284070); details: actives raise or lower the signal
Outline: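 Read-out: calcein-AM-stained neurite area by high-content imaging, Hoechst H-33342 for viability, after 24 h exposure of iPSC-derived immature dorsal root ganglia neurons. Activity fitted in both directions relative to DMSO baseline.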

[20] = CCTE_Shafer_MEA_dev_mutual_information_norm: CCTE's Neural Network Formation Assay for Mutual Information Normalization, Shafer Lab (AID 2284091)
Outline: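 Primary rat cortical neurons on PEI-coated 48-well MEA plates, 1.5 x 10^5 cells/well, exposed from day 0 through day 12 with re-dosing at DIV 5 and 9. Mutual information between electrodes recorded days 5, 7, 9, 12; trapezoidal AUC, loss-of-signal fit versus DMSO.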

[21] = CCTE_Shafer_MEA_dev_correlation_coefficient_mean: CCTE's Neural Network Formation Assay for Mean Correlation Coefficient, Shafer Lab (AID 2284093)
Outline: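 Extracellular firing from rat cortical networks on 48-well MEAs, DMSO-referenced, negative fitting direction. Compound present from plating to DIV12; mean pairwise correlation per well integrated over DIV5–12 recordings by trapezoidal AUC.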

[22] = UKN2_HCS_IMR90_neural_migration: University of Konstanz (UKN) Leist Lab Neural Crest Cell Migration Assay in human induced IMR90 Pluripotent Stem Cells (UKN2) (AID 2284204); details: actives raise or lower the signal
Outline: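 iPSC-derived IMR90 neural crest cells seeded around stoppers on PLO/laminin/fibronectin; migration started in N2-S medium with EGF/FGF, compounds added after 24 h for 24 h. Migration into cell-free area imaged after calcein-AM/Hoechst staining; bidirectional fit versus DMSO.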

[23] = CCTE_Mundy_HCI_Cortical_Synap_Neur_Matur_NeuriteSpotCountPerNeuriteLength: CCTE's Synaptogenesis and Neurite Maturation Assay in rat cortical cells for Neurite Spot Count per Neurite Length, Mundy Lab (AID 2284210)
Outline: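 Rat primary cortical cultures, AraC added at DIV 5 to suppress glia; chemical exposure from DIV 7 to DIV 12. Fixed cells stained for MAP2 and synaptophysin plus Hoechst; synaptophysin puncta per neurite length quantified by high-content imaging, relative to DMSO.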

[24] = CCTE_Mundy_HCI_Cortical_NOG_NeuriteLength: CCTE's Neurite Outgrowth Assay in rat cortical cells for Neurite Length, Mundy Lab (AID 2284213)
Outline: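 Neurite length was read by high-content imaging of βIII-tubulin-labelled neurites in rat primary cortical cultures. Activity was fitted relative to DMSO.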

[25] = CCTE_Mundy_HCI_Cortical_Synap_Neur_Matur_NeuriteLength: CCTE's Synaptogenesis and Neurite Maturation Assay in rat cortical cells for Neurite Length, Mundy Lab (AID 2284214)
Outline: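 Rat cortical neurons, AraC at DIV 5; compound + media change DIV 7, end DIV 12 (288.33 h). Fix, MAP2/synaptophysin/Hoechst immunostain, automated HCI of neurite length vs DMSO.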

[26] = CCTE_Mundy_HCI_Cortical_Synap_Neur_Matur_NeuriteSpotCountPerNeuron: CCTE's Synaptogenesis and Neurite Maturation Assay in rat cortical cells for Neurite Spot Count per Neuron Count, Mundy Lab (AID 2284215)
Outline: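 Read-out: neurite-associated synaptophysin puncta per neuron, imaged by high-content analysis after MAP2, synaptophysin and Hoechst staining. Rat primary cortical cultures, dosed DIV 7 through DIV 12; DMSO served as baseline.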

[27] = CCTE_Mundy_HCI_Cortical_Synap_Neur_Matur_SynapseCount: CCTE's Synaptogenesis and Neurite Maturation Assay in rat cortical cells for Synapse Count, Mundy Lab (AID 2284218)
Outline: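 Primary rat cortical culture; AraC DIV 5 to arrest glia; compound + media change DIV 7; terminated DIV 12. PFA/Hoechst fix, anti-MAP2 + anti-synaptophysin immunostain; HCI synapse count/neuron; DMSO = baseline.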

[28] = CCTE_Mundy_HCI_Cortical_Synap_Neur_Matur_CellBodySpotCount: CCTE's Synaptogenesis and Neurite Maturation Assay in rat cortical cells for Cell Body Spot Count, Mundy Lab (AID 2284223)
Outline: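 Read-out: cell body-associated synaptophysin puncta per neuron, imaged after MAP2, synaptophysin and Hoechst staining. Rat cortical cells, AraC DIV 5, chemical dosing DIV 7, fixation DIV 12. Activity fitted in positive direction relative to DMSO baseline.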

[29] = UKN2_HCS_IMR90_cell_viability: Viability Assessment in the University of Konstanz (UKN) Leist Lab Neural Crest Cell Migration Assay in human induced IMR90 Pluripotent Stem Cells (UKN2) (AID 2284233);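 further: viability of neural crest cells differentiated from IMR90 iPSC measured by calcein-AM fluorescence imaging; cells exposed to compound for 24 h after a 24 h migration phase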
Outline: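 Neural crest cells derived from IMR90 iPSC migrate into a stopper-free zone for 24 h in EGF/FGF medium, then are exposed to compound for 24 h. Viability assessed by calcein-AM and Hoechst staining with high-content imaging, fitted bidirectionally versus DMSO.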

[30] = CCTE_Mundy_HCI_hNP1_Casp3_7: CCTE's Caspase-Glo 3/7 Assay in human neuroprogenitor cells for Apoptosis, Mundy Lab (AID 2284240)
Outline: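 Luminescent caspase-3/7 readout, 26.5 h post-dose, in human neural progenitor cells from WA09 embryonic stem cells. Cells grew 40–44 h at 37 °C, 5% CO2 before chemical addition. Activity analysed as signal increase over DMSO baseline.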

Measured: outcome

II
inactive: [1] | [2]

COC(=O)[C@H]1[C@@H](OC(=O)c2ccccc2)C[C@@H]2CC[C@H]1N2C
not listed: [1] | [2]
inactive: all other assays above
